In PubChem BioAssay (EPA / NIEHS):
“And” between values parts separate entries of the source, which are not always exact repeats. Equal values may be shown once. Results filed as inconclusive are left out. The source made the active and inactive calls. The calls were made as follows: active = hit-call score of the fitted dose curve at least 0.9, where 1 is the maximum; inconclusive = response in the unintended direction; inactive = score below 0.9.

Assay: CCTE_Simmons_CellTiterGLO_HEK293T: Viability Assessment in CCTE's Assays for Thyroperoxidase (TPO) Inhibition, Simmons Lab (AID 2283665);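 as to AC50: cells exposed to compound for 24 h before readout; actives reduce ATP signal below DMSO vehicle meaning cytotoxicity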
Protocol: CCTE_Simmons_CellTiterGLO_HEK293T is a cell-based, single-readout assay that uses HEK293T, a human kidney cell line, with measurements taken at 24 hours after chemical dosing in a 384-well plate.CCTE_Simmons_CellTiterGLO_HEK293T is the assay component measured from the CCTE_Simmons_CellTiterGLO_HEK293T assay. It is designed to make measurements of ATP content, a form of viability reporter, as detected with bioluminescence signals by Luciferase-coupled ATP quantitation technology. This is a secondary cytotoxicity assay to CCTE_Simmons_AUR_TPO to estimate a cellular tolerance limit.Data from the assay component CCTE_Simmons_CellTiterGLO_HEK293T was analyzed at the endpoint, CCTE_Simmons_CellTiterGLO_HEK293T, in the positive analysis fitting direction relative to DMSO as the negative control and baseline of activity. Using a type of viability reporter, measures of ATP content for loss-of-signal activity can be used to understand the viability. This assay was run in parallel with aeid 1508 as a means of indicating the range of chemical cytotoxicity or reactivity. To generalize the intended target to other relatable targets, this assay endpoint is annotated to the cell cycle intended target family, where the subfamily is cytotoxicity.
Human HEK293T cells (GenHunter; Nashville, Tennessee) were seeded overnight in 384-well, solid white assay plates (Greiner, BioExpress) at a density of 10 000 cells per well in 65 ul Dulbecco's Modified Eagle Medium (Life Technologies; Carlsbad, California) supplemented with 1% fetal bovine serum (HyClone; Logan, Utah). Test compounds were administered using the HDRT as described earlier to achieve a 0.5% final DMSO concentration. Cells were then incubated at 37C for 24 hr in a humidified 5% CO2 incubator. Cell Titer Glo (Promega; Madison, WI) reagent (25 ul) was then added by the BioTek MicroFlo and microplates were incubated at room temperature in the dark for 20min. Plates were read on a plate reader (FLUOStar Optima) using an endpoint luminescence protocol (top read). Three biological replicates of technical singles were run for every chemical concentration tested. A titrated range of DCNQ served as a positive control on each plate of the cytotoxicity screening assay.Test chemicals were administered as a titrated series of 8 concentrations from 5 nM up to 87.5 uM [final] for 24 hours prior to single endpoint detection. Three biological replicates of technical singles were run for every chemical concentration tested. Dimethylsulfoxide [DMSO] was used as the vehicle control. Dichlone [DCNQ] was used as the positive control and was administered as a titrated series of 8 concentrations from 1 nM up to 100 uM [final].

SMILES	AC50	outcome
CCCCCCCCCCCCc1ccccc1S(=O)(=O)O	33.9 µM (active)	
CC(C)(C)c1cccc(C(C)(C)C)c1O	10.2 µM (active)	
Cc1oc(-c2ccccc2)nc1CCOc1ccc(C[C@H](Nc2ccccc2C(=O)c2ccccc2)C(=O)O)cc1	12.1 µM (active)	
O=c1c(-c2ccc(O)cc2)coc2cc(O)ccc12	0.393 µM (active)	
CC#C[C@]1(O)CC[C@H]2[C@@H]3CCC4=CC(=O)CCC4=C3[C@@H](c3ccc(N(C)C)cc3)C[C@@]21C	17.7 µM (active)	
Oc1cc2ccccc2c2ccccc12	1.4 µM (active)	
O=C(O)c1ccccc1C(c1ccc(O)cc1)c1ccc(O)cc1		inactive
CN1CCN(c2ccccc2/C=C2\SCCN(c3ccc(Cl)c(Cl)c3)C2=O)CC1	9.55 µM (active)	
Cc1cc(C)c(O)c(C)c1		inactive
CC(C)(C)c1cc(C(C)(C)C)c(O)c(C(C)(C)C)c1	9.06 µM (active)	
CCCCCCCCCCCCN1CCCC1=O	14.9 µM (active)	
CCC(=C(c1ccc(O)cc1)c1ccc(OCCN(C)C)cc1)c1ccccc1	8.78 µM (active) and 3.78 µM (active)	
C#C[C@]1(O)CC[C@H]2[C@@H]3CCC4=CC(=O)CC[C@@H]4[C@H]3CC[C@@]21C	66 µM (active)	
c1ccc2cc3c(ccc4ccccc43)cc2c1	43.8 µM (active)	
N#C[C@@H]1CC(F)(F)CN1C(=O)CNC1CC2CCC(C1)N2c1ncccn1 (stereo partly drawn)		inactive
CC[C@H](c1ccc(O)cc1)[C@@H](CC)c1ccc(O)cc1	2.25 µM (active)	
COc1ccc([N+](=O)[O-])cc1N		inactive
CCCCCCCCCCCCCC[N+](C)(C)C	13.7 µM (active)	
CCN(CC)CCNc1ccc(CNC=O)c2sc3ccc(OC)cc3c(=O)c12	22.1 µM (active)	
Nc1cccc2c(N)cccc12	30.1 µM (active)	
CC(C)(C)c1ccc(O)c(C(C)(C)C)c1	6.68 µM (active)	
Oc1cccc(O)c1		inactive
NC(=O)N(O)[C@@H]1C=C[C@H](Oc2cccc(Oc3ccc(F)cc3)c2)C1	33.1 µM (active)	
